Test results as given in PubChem BioAssay.
Calls of active or inactive are those of the source. Unless noted, how the calls were made is not given here.

What was measured:
[1] = A549 cell viability effects, profiling panel, calcein-AM fluorescence, 48 h, basal (AID 1162); conditions: higher = more signal; further: test concentration not given here
[2] = adipocyte viability effects, profiling panel, cell-based, 3T3-L1 adipocytes, calcein-AM fluorescence, 48 h, basal (AID 1163); conditions: 3T3-L1 adipocytes viability, higher = more signal; further: test concentration not given here
[3] = HepG2 cell viability effects, profiling panel, calcein-AM fluorescence, 48 h, basal (AID 1164); conditions: higher = more signal; further: test concentration not given here
[4] = MM1S cell viability effects, profiling panel, calcein-AM fluorescence, 48 h, basal (AID 1165); conditions: higher = more signal;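 further: viability of MM1S multiple myeloma cells under basal unstimulated conditions; test concentration not given here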
[5] = basal RPMI8226 viability, no added stimulus, profiling panel, cell-based, calcein-AM fluorescence, 48 h, PK04 Diversity Set (AID 1166); conditions: RPMI8226 myeloma viability, higher = more signal;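 further: cells grown under basal conditions without added stimulus; test concentration not given here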
[6] = basal HepG2 mitochondrial membrane potential changes, profiling panel, cell-based, JC-1 fluorescence, 24 h, 100 nL compound (AID 1167); conditions: higher = more signal; further: test concentration not given here
[7] = basal 3T3-L1 adipocyte mitochondrial potential changes, profiling panel, cell-based, JC-1 fluorescence, 3T3-L1 adipocytes, 24 h, 100 nL compound (AID 1168); conditions: JC-1 mitochondrial fluorescence, higher = more signal, called active from +8 up or from −8 down; further: test concentration not given here
[8] = basal RPMI8226 mitochondrial membrane potential changes, profiling panel, cell-based, JC-1 fluorescence, 24 h, 100 nL compound (AID 1169); conditions: RPMI8226 myeloma, JC-1 mitochondrial potential fluorescence, higher = more signal; further: test concentration not given here
[9] = basal MM1S mitochondrial membrane potential changes, profiling panel, cell-based, JC-1 fluorescence, 24 h, 100 nL compound (AID 1170); conditions: higher = more signal; further: test concentration not given here
[10] = A549 lung cancer cell viability effects, profiling panel, resazurin fluorescence, 24 h, PK04 Diversity Set (AID 1171); conditions: higher = more signal, called active from +8 up or from −8 down; further: test concentration not given here
[11] = HepG2 liver cancer cell viability effects, profiling panel, resazurin fluorescence, 24 h, PK04 Diversity Set (AID 1172); conditions: higher = more signal; further: test concentration not given here
[12] = basal S. cerevisiae growth modulation, no modifier, primary screen, OD600, strain BY4716, 24 h, basal condition (AID 1173); conditions: OD600, 24 h, higher = more signal, called active from +8 up or from −8 down
[13] = MM1S myeloma cell viability, profiling panel, resazurin fluorescence, basal, 24 h, PK04 Diversity Set (AID 1174); conditions: higher = more signal, called active from +8 up or from −8 down;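 further: MM1S multiple myeloma cell line; test concentration not given here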
[14] = molecular target: Dihydroorotate dehydrogenase (quinone), mitochondrial (Plasmodium falciparum (isolate 3D7)) (UniProt Q08210); test: PfDHODH enzyme inhibitors, primary screen, biochemical, C-terminal His tag, absorbance 600 nm (AID 1175); conditions: DCIP absorbance 600 nm, higher = more signal, called active from +8 up or from −8 down;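 further: recombinant parasite enzyme with a five histidine tag at its C terminus; test concentration not given here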
Dihydroorotate dehydrogenase (quinone), mitochondrial (Plasmodium falciparum (isolate 3D7)), sequence (Q08210 whole entry, looked up): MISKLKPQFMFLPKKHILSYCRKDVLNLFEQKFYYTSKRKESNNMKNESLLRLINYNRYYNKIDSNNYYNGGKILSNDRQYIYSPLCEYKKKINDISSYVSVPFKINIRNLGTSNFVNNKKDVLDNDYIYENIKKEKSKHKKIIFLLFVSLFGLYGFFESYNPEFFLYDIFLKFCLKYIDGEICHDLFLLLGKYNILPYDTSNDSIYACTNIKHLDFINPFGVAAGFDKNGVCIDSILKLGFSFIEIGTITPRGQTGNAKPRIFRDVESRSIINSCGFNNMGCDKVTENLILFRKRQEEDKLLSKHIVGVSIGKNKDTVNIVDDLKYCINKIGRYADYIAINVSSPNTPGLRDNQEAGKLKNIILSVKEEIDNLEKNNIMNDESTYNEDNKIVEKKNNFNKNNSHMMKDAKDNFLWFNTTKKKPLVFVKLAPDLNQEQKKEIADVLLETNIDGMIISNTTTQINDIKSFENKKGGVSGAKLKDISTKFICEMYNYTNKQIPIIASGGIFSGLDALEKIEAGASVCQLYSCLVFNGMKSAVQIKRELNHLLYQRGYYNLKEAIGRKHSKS

[15] = P. aeruginosa biofilm formation inhibitors, primary screen, strain PAO1, LB-PBS medium, absorbance 600 nm (AID 1176); further: test concentration not given here; conditions: P. aeruginosa PAO1 growth/biofilm, A600, 12 h; higher = more signal
[16] = S. cerevisiae RM11-1a growth modifiers, primary screen, strain RM11-1a, OD600, basal, 24 h (AID 1177); conditions: OD600, 24 h, higher = more signal, called active from +8 up or from −8 down;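 further: cultures grown under basal conditions with no added stressor; test concentration not given here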
[17] = E. coli acrAB mutant growth effects, primary screen, E. coli filamentation inducers, strain DRC39, OD650, 24 h (AID 1178); conditions: higher = more signal, called active from +8 up or from −8 down;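 further: growth measured as culture turbidity by optical density at 650 nm; test concentration not given here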
[18] = E. coli acrAB mutant growth effects, primary screen, E. coli filamentation inducers, strain DRC39, OD650, 48 h (AID 1179);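 further: screen aims at cell division blockers that make cells filament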; conditions: E. coli DRC39 delta-acrAB growth, higher = more signal, called active from +8 up or from −8 down
[19] = RPMI8226 myeloma cell viability, profiling panel, resazurin fluorescence, basal, 24 h, PK04 Diversity Set (AID 1180); conditions: higher = more signal;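 further: RPMI8826 multiple myeloma cell line at 5000 cells per well; test concentration not given here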
[20] = molecular target: E3 ubiquitin-protein ligase XIAP (Homo sapiens) (UniProt P98170); test: XIAP binders, primary screen, biophysical, small-molecule microarray, fluorescence 635 nm (AID 1181); conditions: small-molecule microarray binding, higher = more signal;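 further: score merges 667 nm emission and signal to noise over triplicate slides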
E3 ubiquitin-protein ligase XIAP (Homo sapiens), sequence (P98170 whole entry, looked up): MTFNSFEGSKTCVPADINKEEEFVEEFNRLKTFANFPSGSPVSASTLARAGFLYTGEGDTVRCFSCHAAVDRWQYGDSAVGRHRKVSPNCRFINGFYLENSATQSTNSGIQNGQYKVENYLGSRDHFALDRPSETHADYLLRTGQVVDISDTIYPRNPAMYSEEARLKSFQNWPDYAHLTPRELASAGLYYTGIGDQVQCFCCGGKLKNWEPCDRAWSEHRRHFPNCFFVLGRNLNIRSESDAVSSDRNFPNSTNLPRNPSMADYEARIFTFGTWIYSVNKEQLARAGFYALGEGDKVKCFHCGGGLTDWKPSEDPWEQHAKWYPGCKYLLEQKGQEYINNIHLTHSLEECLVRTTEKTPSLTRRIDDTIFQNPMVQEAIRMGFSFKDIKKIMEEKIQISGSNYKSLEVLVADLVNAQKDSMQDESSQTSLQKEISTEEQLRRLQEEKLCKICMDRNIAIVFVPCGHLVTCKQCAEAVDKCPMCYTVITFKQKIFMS

Molecule `O=C(NCC(F)(F)F)[C@@H]1c2ccccc2C(=O)N(Cc2ccccc2)[C@H]1c1ccc(CO)cc1` has a z-score [1] of 1.73, a z-score [2] of 0.402 and a z-score [3] of 1.34. It also gave a z-score [4] of 0.356, a z-score [5] of -0.407 and a z-score [6] of 2.14. The z-score [7] was 1.2 (inactive), the z-score [8] was 0.0511 and the z-score [9] was -0.657. For the same molecule, the z-score [10] was 0.176 (inactive), the z-score [11] was -0.699 and the z-score [12] was -0.0657 (inactive). The z-score [13] was -0.294 (inactive), the composite z-score [14] was -1.09 (inactive) and the z-score [15] was -0.0654 (inactive). The z-score [16] was 0.0566 (inactive), the z-score [17] was 0.126 (inactive) and the z-score [18] was 0.606 (inactive). For the same molecule, the z-score [19] was 0.368 and the composite z-score [20] was -0.239.
With `COCCOC(=O)N1C(=O)[C@@]2(c3ccccc31)[C@H](c1ccc(O)cc1)N1[C@H](c3ccccc3)[C@H](c3ccccc3)OC(=O)[C@H]1[C@@H]2C(N)=O` the z-score [1] was 0.357, the z-score [2] was 0.502 and the z-score [3] was 1.75. The z-score [4] was 0.936, the z-score [5] was 0.395 and the z-score [6] was -0.815. For the same molecule, the z-score [7] was 0.76 (inactive), the z-score [8] was 0.296 and the z-score [9] was -0.971. For the same molecule, the z-score [10] was -0.83 (inactive), the z-score [11] was -0.701 and the z-score [12] was 0.652 (inactive). The z-score [13] was -0.916 (inactive), the composite z-score [14] was -0.766 (inactive) and the z-score [15] was 0.125 (inactive). The z-score [16] was 0.623 (inactive), the z-score [17] was 0.596 (inactive) and the z-score [18] was 0.687 (inactive). For the same molecule, the z-score [19] was -1.01 and the composite z-score [20] was 0.0228.
For `O=C1OCC=C[C@H]2OC34C=CCN(c5ccc6ccccc6c5)C(=O)[C@H]3N(CCO)C(=O)[C@@H]4[C@@H]12` (stereo not given in full), the z-score [1] was 0.594, the z-score [2] was -0.355 and the z-score [3] was 0.379. It also gave a z-score [4] of -0.102, a z-score [5] of -0.29 and a z-score [6] of -0.542. The z-score [7] was -0.252 (inactive), the z-score [8] was 1.02 and the z-score [9] was -0.161. The z-score [10] was -0.0805 (inactive), the z-score [11] was -0.147 and the z-score [12] was -0.204 (inactive). The z-score [13] was 0.0073 (inactive), the composite z-score [14] was -1.47 (inactive) and the z-score [15] was -0.649 (inactive). For the same molecule, the z-score [16] was 0.195 (inactive), the z-score [17] was -0.246 (inactive) and the z-score [18] was -0.118 (inactive). It also gave a z-score [19] of 0.403 and a composite z-score [20] of 0.0896.
For `[N-]=[N+]=NCc1ccccc1C[C@@]1(C(=O)NCc2ccccc2)N=C(c2ccc(OCCCO)cc2)O[C@@H]1c1ccccc1CN=[N+]=[N-]`, the z-score [1] was -0.293, the z-score [2] was -0.0193 and the z-score [3] was 0.236. For the same molecule, the z-score [4] was -0.645, the z-score [5] was -1.13 and the z-score [6] was 0.0212. For the same molecule, the z-score [7] was -0.835 (inactive), the z-score [8] was -0.66 and the z-score [9] was -1.32. The z-score [10] was 1.01 (inactive), the z-score [11] was -0.594 and the z-score [12] was 0.548 (inactive). The z-score [13] was -0.709 (inactive), the composite z-score [14] was -0.067 (inactive) and the z-score [15] was 1.74 (inactive). For the same molecule, the z-score [16] was 1.28 (inactive), the z-score [17] was 0.561 (inactive) and the z-score [18] was 0.678 (inactive). The z-score [19] was -0.538 and the composite z-score [20] was -0.174.
Work on `CO[C@H]1O[C@H](CO)[C@@H](OC(=O)Nc2ccc3c(c2)OCO3)[C@H](OC(=O)Nc2ccc3c(c2)OCO3)[C@H]1OC(=O)Nc1ccc2c(c1)OCO2` yielded a z-score [1] of -0.689, a z-score [2] of -0.121 and a z-score [3] of -1.09. The z-score [4] was -1.57, the z-score [5] was -0.566 and the z-score [6] was 0.328. The z-score [7] was 0.374 (inactive), the z-score [8] was 0.0119 and the z-score [9] was 0.961. The z-score [10] was 0.38 (inactive), the z-score [11] was -0.159 and the z-score [12] was 1.66 (inactive). The z-score [13] was -0.798 (inactive), the composite z-score [14] was -0.145 (inactive) and the z-score [15] was 2.5 (inactive). For the same molecule, the z-score [16] was 2.54 (inactive), the z-score [17] was 1.73 (inactive) and the z-score [18] was -0.273 (inactive). For the same molecule, the z-score [19] was -0.511 and the composite z-score [20] was 0.463.
With `CCCNC(=O)[C@@]1(c2ccc([N+](=O)[O-])cc2)CC(=O)N(CC23CC4CC(CC(C4)C2)C3)[C@@H]1c1ccc(CO)cc1I` the z-score [1] was -1.29, the z-score [2] was -0.738 and the z-score [3] was -4.9. The z-score [4] was -3.81, the z-score [5] was -4.32 and the z-score [6] was 0.243. For the same molecule, the z-score [7] was -0.0911 (inactive), the z-score [8] was -0.872 and the z-score [9] was -2.18. The z-score [10] was -3.39 (inactive), the z-score [11] was -2.95 and the z-score [12] was 0.285 (inactive). The z-score [13] was -3.47 (inactive), the composite z-score [14] was 0.286 (inactive) and the z-score [15] was 0.32 (inactive). The z-score [16] was 1.34 (inactive), the z-score [17] was -0.643 (inactive) and the z-score [18] was 0.198 (inactive). The z-score [19] was -4.07 and the composite z-score [20] was -0.0749.
For `CCOC1=C2C(c3ccc(C)cc3)N(S(=O)(=O)c3ccc(C)cc3)CC2n2c(=O)n(-c3ccccc3)c(=O)n2C1` (stereo not given), the z-score [1] was -0.943, the z-score [2] was -0.334 and the z-score [3] was -0.422. For the same molecule, the z-score [4] was -0.255, the z-score [5] was -0.546 and the z-score [6] was 1.53. For the same molecule, the z-score [7] was 0.497 (inactive), the z-score [8] was 0.709 and the z-score [9] was -1.03. For the same molecule, the z-score [10] was -0.629 (inactive), the z-score [11] was -0.994 and the z-score [12] was 1.21 (inactive). The z-score [13] was -0.932 (inactive), the composite z-score [14] was -2.05 (inactive) and the z-score [15] was -0.172 (inactive). For the same molecule, the z-score [16] was 0.135 (inactive), the z-score [17] was -0.15 (inactive) and the z-score [18] was 0.717 (inactive). The z-score [19] was -0.774 and the composite z-score [20] was 0.199.
Work on `O=C1OCC=C[C@H]2OC34C=CCN(c5ccc(Cl)cc5)C(=O)[C@H]3N(CCCO)C(=O)[C@@H]4[C@@H]12` (stereo not given in full) yielded a z-score [1] of -0.0108, a z-score [2] of 1.46 and a z-score [3] of -0.722. It also gave a z-score [4] of 0.237, a z-score [5] of -0.802 and a z-score [6] of -0.545. The z-score [7] was 0.978 (inactive), the z-score [8] was -0.454 and the z-score [9] was 0.856. For the same molecule, the z-score [10] was -0.875 (inactive), the z-score [11] was -0.458 and the z-score [12] was -0.857 (inactive). The z-score [13] was -0.393 (inactive), the composite z-score [14] was -0.486 (inactive) and the z-score [15] was 0.276 (inactive). For the same molecule, the z-score [16] was 0.123 (inactive), the z-score [17] was 0.958 (inactive) and the z-score [18] was 0.579 (inactive). For the same molecule, the z-score [19] was 0.0679 and the composite z-score [20] was 0.0593.
For `CN1C(=O)C2C(C1=O)C1C=C(c3ccc(CO)cc3)C2C(C2CC2)N1Cc1sc2ccccc2c1Cl` (stereo not given), the z-score [1] was -0.245, the z-score [2] was 0.612 and the z-score [3] was 1.79. For the same molecule, the z-score [4] was -3.2, the z-score [5] was -4.33 and the z-score [6] was 2.19. For the same molecule, the z-score [7] was 0.46 (inactive), the z-score [8] was -0.957 and the z-score [9] was -2.05. The z-score [10] was -2.15 (inactive), the z-score [11] was 0.0076 and the z-score [12] was -1.82 (inactive). The z-score [13] was -5.41 (inactive), the composite z-score [14] was -1.46 (inactive) and the z-score [15] was 0.255 (inactive). For the same molecule, the z-score [16] was 1.2 (inactive), the z-score [17] was 0.225 (inactive) and the z-score [18] was 0.0618 (inactive). The z-score [19] was -3.3 and the composite z-score [20] was 0.262.
